Results from PubChem BioAssay (NCATS).
Records with an inconclusive call do not appear. Values without a mark were called inactive. Activity calls are given as the source filed them. The call rests on the fitted dose curve; in most records, active means well fitted cell-killing curve with a large enough effect; inconclusive means small, poorly fitted or top-dose-only effect, or effect the other way; inactive means flat fitted curve, though single readings scatter.

Test: qHTS assay for cell viability of the p53RE-bla HCT-116 cell line (AID 743292); further: nearly all actives have a fitted effect of over 55% in size
Settings: p53RE-bla HCT-116 viability, ATP luminescence, 16 h; series mostly up to 95 µM; activity change, negative = cytotoxicity: at the top concentration
Summary of the method: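 Viability of compound-treated p53RE-bla HCT-116 cells is taken from ATP-dependent luciferase luminescence. Treatment lasts 16 h at 37 C after a 5 h settling period; detection follows 30 min at room temperature.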
On the % scale 0 is the no-effect control and ±100 the full control effect.

Structure (SMILES) | outcome | activity change, negative = cytotoxicity [%]
O=C(O)CC(O)(CC(=O)O)C(=O)O | inactive | –
C=Cc1ccccc1 | inactive | –
COC(C)=O | – | -1.14
CN(C)Cc1ccccc1 | – | -7.28
CC(=O)S[C@@H]1CC2=CC(=O)CC[C@]2(C)[C@H]2CC[C@@]3(C)[C@@H](CC[C@@]34CCC(=O)O4)[C@H]12 | – | -16.6
CCCCCCCCCC(=O)O | inactive | –
CCCCCCCC/C=C\CCCCCCCC(=O)OC[C@@H](O)[C@H]1OC[C@H](O)[C@H]1O | – | -1.29
